This is part of a sample that, as a whole, favours compounds with a hit. Of some 83,000 tested, about 20% had one in any assay.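 Testing used 96-well plates and a 48-hour single-concentration exposure. Example: -40 means 40% of the starting cells died.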 A number with no mark means an inactive call. Activity calls are given as the source filed them.

The test system of the test is MOLT-4 leukemia. As to the kind of experiment: NCI-60 one-dose screen, 48 h (100 = growth as untreated, 0 = no growth, -100 = all killed). Conditions: 10 µM unless noted. As to the method:
Growth inhibition of the MOLT-4 human tumor cell line is measured as a screen for anti-cancer activity. Cells are grown in 96 well plates and exposed to the test compound for 48 hours. Compounds are tested at a single concentration, which is 10^-5 M for most compounds. The reported endpoint is percent growth (GI% or GIPRCNT), where numbers from 0 - 100% represent growth inhibition, and numbers from -100% - 0 represent cell death. For example, a value of 40 represents 60% growth inhibition. A value of 0 means no net growth occurred over the course of the experiment. A value of -40 indicates 40% of cells at the beginning of the experiment died by the end of the experiment. A value of -100 means all cells are dead at the end of the experiment.
NCI-60 Human Tumor Cell Lines Screen was performed using the standard one-dose NCI protocol, which is described in more detail at https://dtp.cancer.gov/discovery_development/nci-60/default.htm.
Compounds with GIPRCNT values below 10 were considered active. Activity score was based on GIPRCNT using the following formula: […]
Score is 0 for GIPRCNT values of 100 or above, 50 for GIPRCNT values of 0, and 100 for GIPRCNT values of -100.
Regarding `CC(=O)OC(c1ccccc1)C1CCOC1=O` (stereo not given), the growth is 82.8%.
As for `O=C(NC1CC(F)C1)c1cc2cccnc2n1-c1ccc(Cl)c(Cl)c1` (stereo not given), the figure is 98.9%.
Regarding `O=C(NCc1cccc(CNC(=O)Nc2nc3ccccc3[nH]2)c1)Nc1nc2ccccc2[nH]1`, the growth was -16.1% (active).
Under `Cc1c(CC(=S)N2CCOCC2)nnn1-c1cccc(C(F)(F)F)c1` stands 102%; under `CCSc1oc(C)nc1[P+](c1ccccc1)(c1ccccc1)c1ccccc1`, 38.4%.
As for `COc1cc(OC)cc(-c2ccc(-c3ccc(C(=N)N)o3)o2)c1`, the figure is 31.4%; as for `COc1ccc(/C=C(/C(=O)n2cnnn2)c2cc(OC)c(OC)c(OC)c2)cc1`, 40.5%.
Under `O=S(=O)(Nc1cc(Sc2cccc3cccnc23)c(O)c2ccccc12)c1ccccc1` stands -7.99% (active); under `CN(C)CCCC1(c2ccc(F)cc2)OCc2cc(-c3ccc4cc[nH]c4c3)ccc21` (stereo not given), -8.83% (active); under `C=C1C(=O)O[C@H]2[C@H]1CC/C(COC(=O)NCc1ccc(Cn3c(=O)sn(-c4ccc(C#N)cc4)c3=O)cc1)=C\CC[C@@]1(C)O[C@@H]21`, 30%.
For `CCOc1c(OC)cc2c(c1O)C(=O)N[C@@H]1[C@@H](O)[C@@H](O)[C@H](O)C[C@@H]21`, the growth was 92.4%.
As for `COC(=O)N1CC(Oc2ccccn2)C2CC1c1ccccc1O2` (stereo not given), the figure is 94.5%.
Turning to `O=c1cc(-c2ccccc2)[nH]c2ncc(-c3ccc(F)cc3)n12`, the growth is 39.9%.
`CCCCCCCCCCCCCCCCCCOc1ccccc1CC(=O)NCC[N+]1(C)CCCCC1`: the growth was 9.62% (active).
As for `CN(CCC(=O)c1ccccc1)CCC(=O)c1ccccc1`, the figure is 94.5%; as for `CCN1CCN(CC(=O)Nc2nc3ccc(NCc4ccc(F)cc4)cc3s2)CC1`, 84.8%; as for `COc1ccc2c(c1)c(-c1nc(-c3c[nH]c4ncccc34)cs1)cn2CCCN1CCOCC1`, -1.04% (active).
As for `O=C1/C=C/[C@@H](O)[C@@H]2C[C@@H](O)C[C@H]2/C=C/CCC[C@H](CCO)O1`, the figure is 15.1%.
Under `CCOc1cccc(/C=N/NC(=O)c2cccc(Nc3ccnc(C(F)(F)F)c3)c2)c1O` stands 18.2%; under `CCCCCCCCCCCCCOC(=O)c1c(C)[nH]c(/C=C2\N=C(c3ccc[nH]3)C=C2OC)c1C`, 22.8%.
Consider `O=C1Nc2ccccc2/C1=C/c1cccn1C(=O)c1ccc(Cl)s1`, for which the growth is 30.3%.
As for `Nc1nc(N)c2c(n1)NC(c1cccc(Nc3ccnc4cc(C(F)(F)F)ccc34)c1)CC(c1ccc(Br)cc1)=N2` (stereo not given), the figure is 9.24% (active); as for `N#Cc1nc(-c2ccccc2)oc1S(=O)(=O)N1CCN(c2ccc(F)cc2)CC1`, -15.7% (active).
In the case of `COc1ccc2c(c1)CCc1[nH]nc(-c3cc(OC)c(OC)c(OC)c3)c1-2`, the growth was 9.32% (active).
As for `O=C1c2ccccc2C(=O)c2c1c(C(=O)NCc1ccccc1)c1ccccn21`, the figure is 96.3%; as for `Cc1ccc(-c2nc(-c3cn(C)c4ncccc34)cs2)cc1`, 17.3% [100 µM].
As for `C=C1C(=O)O[C@H]2[C@H]1CC/C(Cn1cc(CCC)nn1)=C\CC[C@@]1(C)O[C@@H]21`, the figure is -1.09% (active); as for `C=C1C(=O)O[C@H]2[C@H]1CC/C(CNC(=O)c1c[nH]c3ccc(F)cc13)=C\CC[C@@]1(C)O[C@@H]21`, -39.7% (active).
As for `C#CCn1cnc2cnc(Nc3cccc(NC(=O)C=C)c3)nc21`, the figure is 8.28% [6.25 µM] (active); as for `C=CCC(CCCC)(C(=O)OCC)C(=O)OCC`, 108%.
For `COc1cc(OC)c(C(=O)C(CN(C)C)CN(C)C)cc1OC`, the growth was -39.8% (active).
On to `O=C(Nc1ccc(Cl)cc1)Oc1c(Cl)c(Cl)c(Cl)c(Cl)c1Cl`, for which the growth was 95.6%.
For `Nc1nc(N)c2c(n1)NC(c1ccc(Cl)cc1)C1CCc3ccccc3C1=N2` (stereo not given), the growth is 22.5%.
Under `COC(=O)CC[C@@H]1O[C@@H](c2ccc(F)cc2)[C@@H](O)[C@H]1O` stands 105%.
As for `O=C1c2ccccc2C(=O)C1c1ccc(Br)cc1`, the figure is 101%.
As for `COc1cccc(/C=C/C(=O)c2cccc(Nc3nc(Nc4ccccc4)nc(Nc4ccccc4)n3)c2)c1`, the figure is 58.8%.
For `N#Cc1ccc(O)c(C2=NCC(Cc3ccccc3)O2)c1` (stereo not given), the growth is 46.6%.
As for `CS(=O)(=O)c1ccc(NC(=O)c2ccccc2)nc1`, the figure is 71.3%; as for `S=c1[nH]c(=S)c2c(-c3ccccc3)c(-c3ccccc3)oc2[nH]1`, 101%.
As for `C=C1C(=O)O[C@H]2[C@H]1CC/C(COC(=O)/C=C\C(=O)NCc1ccc(Cn3c(=O)sn(CCCCC)c3=O)cc1)=C\CC[C@@]1(C)O[C@@H]21`, the figure is 18%.

For the origin of these results see PubChem BioAssay (NCI).
